# Measurements published in the supplement of paper PMC4466140.
# Assays:
# Assay in all cases: SPOT peptide array binding signal intensity (averaged, normalized) (arbitrary units (background-subtracted, floor 0; scale differs between SH3 domains)); higher = stronger binding of the SH3 domain to the peptide
# AgAbp1 = molecular target: AgAbp1
# Outline: (§1)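 Binding signal is given in arbitrary units that differ between domains and is the normalized, background-subtracted spot intensity averaged across replicates. Each GST-SH3 fusion from one of four yeast species was made in E. coli BL21(DE3), purified on glutathione Sepharose and incubated at 10 μg/ml overnight at 4°C on cellulose-bound synthetic 15-mer peptides in which cysteines were replaced by serines. Detection used anti-GST antibody, an HRP anti-mouse secondary and luminol, followed by imaging and Genespotter quantification.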
# AgBbc1 = molecular target: AgBbc1
# Outline: as §1
# AgBem1-D1 = molecular target: AgBem1-D1
# Outline: as §1
# AgBzz1-D1 = molecular target: AgBzz1-D1
# Outline: as §1
# AgBzz1-D2 = molecular target: AgBzz1-D2
# Outline: as §1
# AgCyk3 = molecular target: AgCyk3
# Outline: as §1
# AgFus1 = molecular target: AgFus1
# Outline: as §1
# AgHof1 = molecular target: AgHof1
# Outline: as §1
# AgHse1 = molecular target: AgHse1
# Outline: as §1
# AgLsb1 = molecular target: AgLsb1
# Outline: as §1
# AgLsb4 = molecular target: AgLsb4
# Outline: as §1
# AgMyo5 = molecular target: AgMyo5
# Outline: as §1
# AgNbp2 = molecular target: AgNbp2
# Outline: as §1
# AgRvs167 = molecular target: AgRvs167
# Outline: as §1
# AgSho1 = molecular target: AgSho1
# Outline: as §1
# AgSla1-D1-D2 = molecular target: AgSla1-D1-D2
# Outline: as §1
# AgSla1-D3 = molecular target: AgSla1-D3
# Outline: as §1
# CaAbp1-D1 = molecular target: CaAbp1-D1
# Outline: as §1
# CaAbp1-D2 = molecular target: CaAbp1-D2
# Outline: as §1
# CaBbc1 = molecular target: CaBbc1
# Outline: as §1
# CaBem1-D1 = molecular target: CaBem1-D1
# Outline: as §1
# CaBzz1-D1 = molecular target: CaBzz1-D1
# Outline: as §1
# CaBzz1-D2 = molecular target: CaBzz1-D2
# Outline: as §1
# CaCyk3 = molecular target: CaCyk3
# Outline: as §1
# CaFus1 = molecular target: CaFus1
# Outline: as §1
# CaHof1 = molecular target: CaHof1
# Outline: as §1
# CaHse1 = molecular target: CaHse1
# Outline: as §1
# CaLsb1 = molecular target: CaLsb1
# Outline: as §1
# CaLsb4 = molecular target: CaLsb4
# Outline: as §1
# CaMyo5 = molecular target: CaMyo5
# Outline: as §1
# CaNbp2 = molecular target: CaNbp2
# Outline: as §1
# CaRvs167 = molecular target: CaRvs167
# Outline: as §1
# CaRvs167-3 = molecular target: CaRvs167-3
# Outline: as §1
# CaSho1 = molecular target: CaSho1
# Outline: as §1
# CaSla1-D1-D2 = molecular target: CaSla1-D1-D2
# Outline: as §1
# CaSla1-D3 = molecular target: CaSla1-D3
# Outline: as §1
# ScAbp1 = molecular target: ScAbp1
# Outline: as §1
# ScBbc1 = molecular target: ScBbc1
# Outline: as §1
# ScBem1-D1 = molecular target: ScBem1-D1
# Outline: as §1
# ScBzz1-D1 = molecular target: ScBzz1-D1
# Outline: as §1
# ScBzz1-D2 = molecular target: ScBzz1-D2
# Outline: as §1
# ScCyk3 = molecular target: ScCyk3
# Outline: as §1
# ScFus1 = molecular target: ScFus1
# Outline: as §1
# ScHof1 = molecular target: ScHof1
# Outline: as §1
# ScHse1 = molecular target: ScHse1
# Outline: as §1
# ScLsb1 = molecular target: ScLsb1
# Outline: as §1
# ScLsb2 = molecular target: ScLsb2
# Outline: as §1
# ScLsb3 = molecular target: ScLsb3
# Outline: as §1
# ScLsb4 = molecular target: ScLsb4
# Outline: as §1
# ScMyo3 = molecular target: ScMyo3
# Outline: as §1
# ScMyo5 = molecular target: ScMyo5
# Outline: as §1
# ScNbp2 = molecular target: ScNbp2
# Outline: as §1
# ScPex13 = molecular target: ScPex13
# Outline: as §1
# ScRvs167 = molecular target: ScRvs167
# Outline: as §1
# ScSho1 = molecular target: ScSho1
# Outline: as §1
# ScSla1-D1-D2 = molecular target: ScSla1-D1-D2
# Outline: as §1
# ScSla1-D3 = molecular target: ScSla1-D3
# Outline: as §1
# SpAbp1-D1 = molecular target: SpAbp1-D1
# Outline: as §1
# SpBbc1 = molecular target: SpBbc1
# Outline: as §1
# SpBzz1-D1 = molecular target: SpBzz1-D1
# Outline: as §1
binder,measurement,setting,value
VYTRTAFQIPGDDKI,SPOT peptide array binding signal intensity,AgAbp1,≤ 0
same,SPOT peptide array binding signal intensity,AgBbc1,≤ 0
same,SPOT peptide array binding signal intensity,AgBem1-D1,≤ 0
same,SPOT peptide array binding signal intensity,AgBzz1-D1,29
same,SPOT peptide array binding signal intensity,AgBzz1-D2,20
same,SPOT peptide array binding signal intensity,AgCyk3,0.5
same,SPOT peptide array binding signal intensity,AgFus1,≤ 0
same,SPOT peptide array binding signal intensity,AgHof1,10
same,SPOT peptide array binding signal intensity,AgHse1,≤ 0
same,SPOT peptide array binding signal intensity,AgLsb1,474
same,SPOT peptide array binding signal intensity,AgLsb4,≤ 0
same,SPOT peptide array binding signal intensity,AgMyo5,≤ 0
same,SPOT peptide array binding signal intensity,AgNbp2,≤ 0
same,SPOT peptide array binding signal intensity,AgRvs167,0.333
same,SPOT peptide array binding signal intensity,AgSho1,≤ 0
same,SPOT peptide array binding signal intensity,AgSla1-D1-D2,≤ 0
same,SPOT peptide array binding signal intensity,AgSla1-D3,≤ 0
same,SPOT peptide array binding signal intensity,CaAbp1-D1,≤ 0
same,SPOT peptide array binding signal intensity,CaAbp1-D2,≤ 0
same,SPOT peptide array binding signal intensity,CaBbc1,3
same,SPOT peptide array binding signal intensity,CaBem1-D1,≤ 0
same,SPOT peptide array binding signal intensity,CaBzz1-D1,83.5
same,SPOT peptide array binding signal intensity,CaBzz1-D2,26
same,SPOT peptide array binding signal intensity,CaCyk3,≤ 0
same,SPOT peptide array binding signal intensity,CaFus1,≤ 0
same,SPOT peptide array binding signal intensity,CaHof1,≤ 0
same,SPOT peptide array binding signal intensity,CaHse1,≤ 0
same,SPOT peptide array binding signal intensity,CaLsb1,184
same,SPOT peptide array binding signal intensity,CaLsb4,≤ 0
same,SPOT peptide array binding signal intensity,CaMyo5,≤ 0
same,SPOT peptide array binding signal intensity,CaNbp2,≤ 0
same,SPOT peptide array binding signal intensity,CaRvs167,0.833
same,SPOT peptide array binding signal intensity,CaRvs167-3,3.25
same,SPOT peptide array binding signal intensity,CaSho1,≤ 0
same,SPOT peptide array binding signal intensity,CaSla1-D1-D2,≤ 0
same,SPOT peptide array binding signal intensity,CaSla1-D3,0.5
same,SPOT peptide array binding signal intensity,ScAbp1,≤ 0
same,SPOT peptide array binding signal intensity,ScBbc1,≤ 0
same,SPOT peptide array binding signal intensity,ScBem1-D1,8
same,SPOT peptide array binding signal intensity,ScBzz1-D1,17.5
same,SPOT peptide array binding signal intensity,ScBzz1-D2,22.5
same,SPOT peptide array binding signal intensity,ScCyk3,≤ 0
same,SPOT peptide array binding signal intensity,ScFus1,≤ 0
same,SPOT peptide array binding signal intensity,ScHof1,≤ 0
same,SPOT peptide array binding signal intensity,ScHse1,≤ 0
same,SPOT peptide array binding signal intensity,ScLsb1,601
same,SPOT peptide array binding signal intensity,ScLsb2,895
same,SPOT peptide array binding signal intensity,ScLsb3,≤ 0
same,SPOT peptide array binding signal intensity,ScLsb4,≤ 0
same,SPOT peptide array binding signal intensity,ScMyo3,0.5
same,SPOT peptide array binding signal intensity,ScMyo5,≤ 0
same,SPOT peptide array binding signal intensity,ScNbp2,≤ 0
same,SPOT peptide array binding signal intensity,ScPex13,≤ 0
same,SPOT peptide array binding signal intensity,ScRvs167,1.83
same,SPOT peptide array binding signal intensity,ScSho1,≤ 0
same,SPOT peptide array binding signal intensity,ScSla1-D1-D2,≤ 0
same,SPOT peptide array binding signal intensity,ScSla1-D3,10.5
same,SPOT peptide array binding signal intensity,SpAbp1-D1,1
same,SPOT peptide array binding signal intensity,SpBbc1,≤ 0
same,SPOT peptide array binding signal intensity,SpBzz1-D1,75.5
